# Imprint erasure = inducers of genomic imprint erasure in mouse ES cells | mouse ES Peg3-LacZ reporter, beta-gal luminescence, 40 h | Potency, µM (doses to about 60.7 µM), inactives show at the top dose activity change, positive = activation, actives largely listed as activators | 0.02% of 110,000 active
#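 Each well holds 300 Peg3LacZ-Neo (maternal) female ES cells incubated 40 h at 37C, 5% CO2. LacZ is measured by BetaGlo luminescence, with AC50 and maximum efficacy derived from dose-response curves.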
# p53ts 32C kill = p53ts cell cytotoxicity, permissive temperature. H1299-p53A138V at 32C, ATP luminescence viability, 24 h. Potency, µM (doses to about 46.1 µM), for inactives: top-dose activity change, negative = cytotoxicity, actives largely listed as cytotoxic. 0.93% of 130,000 active. AID 924;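 also: 0% = DMSO and -100% = full killing by reference compound; nearly all actives have a fitted effect of over 55% in size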
#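 Cells: H1299 p53ts (A138V), 600/well, pre-incubated 16–30 h at 37C. Cpd up to 46 uM, 24 h, 32C. Readout: ATPlite luminescence, 20 min RT. Normalization: DMSO vs tamoxifen 100 uM. AC50 by Hill equation.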
# IkB signaling = suppresses IkB signaling in ABC-DLBCL reporter cells | ABC-DLBCL IkBa-CBG/CBR dual luciferase ratio, 4 h; response scale: scaled: untreated 0%, proteasome inhibitor 100% | Potency, µM (series often up to 57.1 µM), for inactives: at the top dose IkBa stabilization activation | AID 445 | 0.04% of 110,000 active; active = well fitted curve in the direction sought with a large enough effect in the signal ratio, not every such curve was filed as active; inconclusive = small, poorly fitted or top-dose-only effect, or a change in a side signal; the % refers to the signal ratio;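 also: the direction sought is a rising ratio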
#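 In this assay, an IκBα–CBG68 fusion accumulates when IKK-driven degradation is blocked; native CBR normalizes for cell number. OCI-Ly3 cells were treated 4 h with compound and doxycycline, then green and red light read after Chroma-Glo addition.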
# p53ts 39C kill = kills p53ts cells at the nonpermissive temperature. H1299-p53A138V viability at 39C, ATP luminescence, 24 h. Potency, µM (titrated, usually from 46.1 µM), for inactives: at the top dose activity change, negative = cell killing, actives largely listed as cytotoxic. 1.5% of 130,000 active. AID 902; also: % is scaled to controls: 0 for no effect and ±100 for the full control effect; nearly all actives have a fitted effect of over 55% in size
# * = called active by the depositor; u = inconclusive; x = no result shown; [ ] = dose if it differs, or a comment. The list is not random: actives were taken first. Their share in the collection is about 1.6%. Unless noted, calls follow the shape of the dose curve; as a rule, active = well fitted curve in the direction sought with a large enough effect; inconclusive = small, poorly fitted or top-dose-only effect, or another doubt; inactive = no such curve, though single readings can be large; an effect the other way counts as inactive or inconclusive. Potency is read from the fitted curve at half-maximal effect.
SMILES,Imprint erasure,p53ts 32C kill,IkB signaling,p53ts 39C kill
COc1cccc(-c2nc(SCc3ccc(C)cc3)n3[nH]c(=O)cc3n2)c1,u,-1%,-2%,13µM*
CCCN1CCN(c2ncnc3sc(C(=O)Nc4ccc(N(CC)CC)cc4C)c(C)c23)CC1,-16%[10.9 µM],1%,-3%,-30%
Cc1nc2cc(NC(=O)N3c4ccccc4CC3C)ccc2o1 (stereo not drawn),-40%,10µM*,2%,10µM*
COc1ccc(Nc2nc(N)c3cc(OC)c(OC)cc3n2)cc1,-39%[10.9 µM],u,u,13µM*
CCc1cccc(NC(=O)c2cn3c4c(ccc(Cl)c4c2=O)OC(C)C3)c1 (stereo not drawn),x,-4%,x,x
CCOc1ccc(NC(=O)c2nccnc2CO)cc1,-88%,13µM*,u,10µM*
CCN1CCN(C(=O)c2cc3c(=O)n4ccccc4nc3n2Cc2ccccc2)CC1,-88%,13µM*,1%,13µM*
CCOc1ccc(NC(=O)CSc2oc(-c3ccc(C)cc3)nc2S(=O)(=O)c2ccc(C)cc2)cc1,-41%[10.9 µM],13µM*,-1%,0.79µM*
CN(Cc1ccccc1)C(=O)c1cccc(NC(=O)c2nsc3ccccc23)c1,-20%[10.9 µM],u,2%,10µM*
c1ccc(CCc2cccnc2)nc1,-34%[10.9 µM],-4%[9.22 µM],0%[11.4 µM],-9%[9.22 µM]
CCc1ccc(CNC(=O)CN2C(=O)c3cccnc3Oc3ccc(C)cc32)cc1,x,-1%,x,x
O=C(c1ccco1)N1CCN(C(=O)C(Cc2ccccc2)NS(=O)(=O)c2cccs2)CC1 (stereo not drawn),3.2µM*,6%,3%,3%
O=C(CSc1cn(CC(=O)N2CCCC2)c2ccccc12)Nc1ccc(Cl)cc1,-15%[10.9 µM],-4%,u,13µM*
CCOC(=O)c1ccc(NC(=O)c2noc3c2CCCC3)cc1,-27%[10.9 µM],-6%,u,-20%
COc1ccc(-c2nc(SCC(=O)Nc3cccc(C(C)=O)c3)n[nH]2)cc1,-12%[10.9 µM],u,u,32µM*
O=[N+]([O-])c1ccc(O)c(/C=N/Nc2ccccn2)c1,x,-22%,x,5.6µM*
O=S(=O)(c1ccc(Oc2ccc(S(=O)(=O)N3CCOCC3)cc2)cc1)N1CCOCC1,-10%,-8%,0%,-1%
COc1ccc2[nH]cc(CCNC(=O)Nc3cc(C)cc(C)c3)c2c1,u,1%,1%,13µM*
Fc1ccccc1CSc1ncnc2c1oc1ccccc12,-87%,13µM*,9%,13µM*
Cc1cc(C)c(OCC(=O)Nc2cccc(-c3nc4ncccc4o3)c2)c(Br)c1,-17%[10.9 µM],-5%,u,-3%
CSc1cccc(NC(=O)c2ccc3c(c2)CCCN3S(C)(=O)=O)c1,-4%[10.9 µM],13µM*,u,u
Cc1ccc(Cl)cc1NS(=O)(=O)c1ccc2oc(=O)c3ncn(C)c3c2c1,-4%[10.9 µM],u,7%,20µM*
COc1ccccc1C(=O)Nc1onc2c1CCCC2,-48%[10.9 µM],u,-3%,-28%
COc1cc(C(=O)Nc2ccc3oc(-c4ccccc4)nc3c2)cc(OC)c1OC,-5%[10.9 µM],u,u,13µM*
Cc1cc(C(=O)CSc2nncs2)c(C)n1-c1c(C)n(C)n(-c2ccccc2)c1=O,-1%,8%,0%,-16%
SMILES,Imprint erasure,p53ts 32C kill,IkB signaling,p53ts 39C kill
COc1ccc(C(=O)Nc2ccc3c(c2)OCCO3)cc1,x,6.3µM*,x,7.1µM*
CSc1ccc(CCNC(=O)c2cc3c(-c4ccccc4F)nn(C)c3s2)cc1,-11%[10.9 µM],-3%,2%,-3%
CCc1ccccc1S(=O)(=O)Cc1ccc(C(=O)NCCc2ccc(C)cc2)o1,-10%[10.9 µM],-1%,u,-9%
N=C1CCC[C@@H]1C(=S)SCCC(N)=O,-10%[10.9 µM],-4%[9.22 µM],0%[11.4 µM],-12%[9.22 µM]
CCCNC(=O)OC[C@H]1O[C@@H](CCO/N=C2/C[C@@H](O)[C@@H](O)[C@@H]3[C@@H]4C(=O)N(CC)C(=O)[C@H]4CC[C@@H]23)C=C[C@@H]1Oc1ccc(OC)cc1,x,5%[9.22 µM],x,-3%[9.22 µM]
Cc1ccccc1CSc1ccc(-c2cccs2)nn1,-13%[10.9 µM],u,-1%,11µM*
Cc1ccc(-c2nnn(CC(=O)N3c4ccccc4CCc4ccccc43)n2)cc1,x,4%,x,-1%
CCOC(=O)c1ccc(NC(=O)N2CCOc3ccccc32)cc1,u,-14%,-4%,-15%
CCCOc1ccc(CC2C(=O)Nc3ccc(Br)cc32)cc1 (stereo not drawn),-6%[10.9 µM],u,-1%,20µM*
Cc1cccc(NC(=O)c2sc(NC(=O)c3ccco3)c(C#N)c2C)c1C,x,-6%,1%,-6%
c1ccc(/C(=N/Nc2nc3ccccc3s2)c2ccccn2)cc1,-29%[10.9 µM],-2%[9.22 µM],u,-26%[9.22 µM]
Cc1ccc(C(=O)Nc2onc3c2CCCC3)cc1,-15%[10.9 µM],4µM*,-1%,6.3µM*
COc1ccc(-n2c(=O)c3ccc(C(=O)NCc4ccc(C)cc4)cc3n(CC(=O)Nc3ccc(F)cc3)c2=O)cc1,5%[10.9 µM],-24%,u,10µM*
CCOC(=O)c1sc2nc(C)cc(C)c2c1N,x,-12%,x,-17%
COc1ccc(C(=O)Nc2cc(OC)cc(OC)c2)cc1,-85%,13µM*,u,u
CC(C)COc1ccc(C(=O)Nc2nnc(S(=O)(=O)N(C)Cc3ccco3)s2)cc1,-74%[10.9 µM],u,u,10µM*
COc1ccc(/C=C/C(=O)c2cccs2)c(OC)c1,-25%,16µM*,x,5µM*
CCOc1ccc(C(=O)Nc2ccc3oc(-c4ccc(Br)cc4)nc3c2)cc1,-6%[10.9 µM],2%,-1%,29%
O=C(/C=C/c1cn(CC(O)CN2CCCCCC2)c2ccccc12)c1ccccc1 (stereo not drawn),-11%[10.9 µM],-13%,u,u
Cc1c(C(=O)NCc2ccc(F)cc2)sc2nc(-c3ccc(F)cc3)cn12,5%[10.9 µM],-5%,4%,-3%
COc1cccc(C(=O)Nc2ccccc2C(=O)OCc2cc(=O)n3c(C)csc3n2)c1,-6%[10.9 µM],-4%,4%,-5%
Cc1cccc(NS(=O)(=O)c2ccc(Cl)c(C(=O)O)c2)c1,x,-2%,x,-7%
O=C(Nc1cccc(NC(=O)c2cccs2)c1)c1ccco1,-21%,-2%,14%,-1%
C[C@@H]1C(=O)N(C)C(=O)c2nc[nH]c21,x,6%,-2%,11%
Cc1ccc(CNC(=O)c2ccc(Cn3c(SCc4ccc(F)cc4)nc4cccnc43)cc2)o1,-16%[10.9 µM],u,u,20µM*
SMILES,Imprint erasure,p53ts 32C kill,IkB signaling,p53ts 39C kill
Cc1ccc(SCc2cn3c(C)csc3n2)cc1,-76%,u,u,13µM*
COc1ccc(C2C(=O)c3ccccc3C2=O)cc1,-10%,10µM*,x,13µM*
COc1cccc(-c2oc3ccc(C)cc3c(=O)c2O)c1,-11%[10.9 µM],u,u,10µM*
Cc1ccc(NC(=O)c2oc3ccc(S(=O)(=O)N(C)C4CCCCC4)cc3c2C)cc1Cl,-9%[10.9 µM],5%,u,u
COCn1c(-c2ccc(OC)cc2)nc2ccccc21,x,7.9µM*,x,11µM*
Clc1cccc(N2CCN(c3ncnc4c3nc3n4CCCCC3)CC2)c1,-22%[10.9 µM],u,u,13µM*

# Screening data (PubChem)
